# Several values for one entry are separate records, joined by “and”; a condition that tells them apart may be missing. Equal entries are not always repeated. In all, about 5,500 compounds went through this assay and about 2,000 (36%) were called active. Another 18% or so got no clear call; they are omitted. The list shows a part of the results. A number with no mark means an inactive call. Rule as the data show it: active = normalized growth mostly below about 0.91 (no sharp cut-off); inconclusive = no clear call, values can overlap the other calls; inactive = mostly above about 0.92.
# Experiment: chemical genetic growth profiling, strain panel (AID 1159580);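 also: tested at 20 µM; growth read once vehicle control cultures reached saturation at 30 °C; 1 = growth at the plate median or of vehicle wells; lower values mean less growth of the strain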
# Conditions: growth OD
structure (smiles),measurement,setting,value
CN(C)CCC=C1c2ccccc2C=Cc2ccccc21,normalized growth,"S. cerevisiae deletion strains, locus YKL009W, strain mrt4, active compounds read low",0.959
same,normalized growth,"S. cerevisiae deletion strains, locus YKL068W, active compounds read low",0.982
same,normalized growth,"S. cerevisiae deletion strains, locus YKL085W, strain MDH1 (second series), active compounds read low",0.975
same,normalized growth,"S. cerevisiae deletion strains, locus YKL085W, strain MDH1, active compounds read low",0.975
same,normalized growth,"S. cerevisiae deletion strains, locus YKL160W, strain elf1, active compounds read low",0.958
same,normalized growth,"S. cerevisiae deletion strains, locus YKL190W, strain CNB1, active compounds read low",0.977
same,normalized growth,"S. cerevisiae deletion strains, locus YKR001C, strain vps1, active compounds read low",1.01
same,normalized growth,"S. cerevisiae deletion strains, locus YKR026C, strain gcn3, active compounds read low",0.998
same,normalized growth,"S. cerevisiae deletion strains, locus YKR091W, strain srl3, active compounds read low",0.971
same,normalized growth,"S. cerevisiae deletion strains, locus YLL001W, strain dnm1, active compounds read low",1.01
same,normalized growth,"S. cerevisiae deletion strains, locus YLL026W, active compounds read low",0.985
same,normalized growth,"S. cerevisiae deletion strains, locus YLL041C, strain sdh2, active compounds read low",0.984
same,normalized growth,"S. cerevisiae deletion strains, locus YLR027C, strain aat2, active compounds read low",0.98
same,normalized growth,"S. cerevisiae deletion strains, locus YLR039C, strain RIC1, active compounds read low",1.35 [resistant] (active)
same,normalized growth,"S. cerevisiae deletion strains, locus YLR058C, strain SHM2, active compounds read low",0.99
same,normalized growth,"S. cerevisiae deletion strains, locus YLR102C, strain apc9, active compounds read low",0.985
same,normalized growth,"S. cerevisiae deletion strains, locus YLR113W, strain HOG1, active compounds read low",1.04
same,normalized growth,"S. cerevisiae deletion strains, locus YLR221C, strain rsa3, active compounds read low",1
same,normalized growth,"S. cerevisiae deletion strains, locus YLR258W, strain gsy2, active compounds read low",0.989
same,normalized growth,"S. cerevisiae deletion strains, locus YLR262C, strain YPT6 (second series), active compounds read low",1.02
same,normalized growth,"S. cerevisiae deletion strains, locus YLR262C, strain YPT6, active compounds read low",1.53 [resistant] (active)
same,normalized growth,"S. cerevisiae deletion strains, locus YLR268W, strain sec22, active compounds read low",0.99
same,normalized growth,"S. cerevisiae deletion strains, locus YLR320W, strain mms22, active compounds read low",1.01
same,normalized growth,"S. cerevisiae deletion strains, locus YLR330W, strain CHS5, active compounds read low",0.987
same,normalized growth,"S. cerevisiae deletion strains, locus YLR342W, strain FKS1 (second series), active compounds read low",0.903
same,normalized growth,"S. cerevisiae deletion strains, locus YLR342W, strain FKS1, active compounds read low",0.979
same,normalized growth,"S. cerevisiae deletion strains, locus YLR357W, strain rsc2, active compounds read low",1.01
same,normalized growth,"S. cerevisiae deletion strains, locus YLR370C, strain arc18, active compounds read low",0.988
same,normalized growth,"S. cerevisiae deletion strains, locus YLR371W, strain rom2, active compounds read low",0.992
same,normalized growth,"S. cerevisiae deletion strains, locus YLR384C, strain iki3, active compounds read low",0.991
same,normalized growth,"S. cerevisiae deletion strains, locus YLR418C, strain cdc73, active compounds read low",0.811 (active)
same,normalized growth,"S. cerevisiae deletion strains, locus YML016C, strain PPZ1, active compounds read low",0.996
same,normalized growth,"S. cerevisiae deletion strains, locus YML032C, strain rad52, active compounds read low",1.01
same,normalized growth,"S. cerevisiae deletion strains, locus YML120C, strain ndi1, active compounds read low",1
same,normalized growth,"S. cerevisiae deletion strains, locus YML124C, strain tub3, active compounds read low",0.997
same,normalized growth,"S. cerevisiae deletion strains, locus YMR058W, strain fet3, active compounds read low",0.968
same,normalized growth,"S. cerevisiae deletion strains, locus YMR078C, strain ctf18, active compounds read low",0.984
same,normalized growth,"S. cerevisiae deletion strains, locus YMR125W, strain sto1, active compounds read low",0.95
same,normalized growth,"S. cerevisiae deletion strains, locus YMR129W, active compounds read low",0.99
same,normalized growth,"S. cerevisiae deletion strains, locus YMR205C, strain PFK2, active compounds read low",1
same,normalized growth,"S. cerevisiae deletion strains, locus YMR223W, strain ubp8, active compounds read low",0.951
same,normalized growth,"S. cerevisiae deletion strains, locus YMR231W, strain pep5, active compounds read low",0.989
same,normalized growth,"S. cerevisiae deletion strains, locus YMR263W, strain SAP30, active compounds read low",1
same,normalized growth,"S. cerevisiae deletion strains, locus YMR307W, strain GAS1, active compounds read low",1.01 and 0.999
same,normalized growth,"S. cerevisiae deletion strains, locus YNL067W, strain RPL9B, active compounds read low",0.994
same,normalized growth,"S. cerevisiae deletion strains, locus YNL071W, strain lat1, active compounds read low",0.99
same,normalized growth,"S. cerevisiae deletion strains, locus YNL153C, strain GIM3, active compounds read low",1.04 and 1
same,normalized growth,"S. cerevisiae deletion strains, locus YNL175C, strain NOP13, active compounds read low",1.06
same,normalized growth,"S. cerevisiae deletion strains, locus YNL183C, strain NPR1, active compounds read low",0.955
same,normalized growth,"S. cerevisiae deletion strains, locus YNL197C, strain WHI3, active compounds read low",1.02
same,normalized growth,"S. cerevisiae deletion strains, locus YNL209W, strain ssb2, active compounds read low",0.925 (active)
same,normalized growth,"S. cerevisiae deletion strains, locus YNL224C, strain SQS1, active compounds read low",1.01
same,normalized growth,"S. cerevisiae deletion strains, locus YNL233W, strain BNI4, active compounds read low",1.02
same,normalized growth,"S. cerevisiae deletion strains, locus YNL248C, strain rpa49, active compounds read low",0.959
same,normalized growth,"S. cerevisiae deletion strains, locus YNL250W, strain rad50, active compounds read low",0.985
same,normalized growth,"S. cerevisiae deletion strains, locus YNL271C, strain bni1, active compounds read low",0.986
same,normalized growth,"S. cerevisiae deletion strains, locus YNL298W, strain CLA4, active compounds read low",0.988
same,normalized growth,"S. cerevisiae deletion strains, locus YNL307C, strain MCK1, active compounds read low",0.994
same,normalized growth,"S. cerevisiae deletion strains, locus YNL322C, strain KRE1 (second series), active compounds read low",0.992
same,normalized growth,"S. cerevisiae deletion strains, locus YNL322C, strain KRE1, active compounds read low",0.977
same,normalized growth,"S. cerevisiae deletion strains, locus YNR049C, strain mso1, active compounds read low",0.978
same,normalized growth,"S. cerevisiae deletion strains, locus YNR052C, strain pop2, active compounds read low",0.948
same,normalized growth,"S. cerevisiae deletion strains, locus YOL006C, strain TOP1, active compounds read low",0.852
same,normalized growth,"S. cerevisiae deletion strains, locus YOL012C, strain htz1",0.956
same,normalized growth,"S. cerevisiae deletion strains, locus YOL147C, strain pex11, active compounds read low",0.996
same,normalized growth,"S. cerevisiae deletion strains, locus YOR001W, strain rrp6, active compounds read low",0.965
same,normalized growth,"S. cerevisiae deletion strains, locus YOR061W, strain CKA2, active compounds read low",0.99
same,normalized growth,"S. cerevisiae deletion strains, locus YOR069W, strain VPS5, active compounds read low",0.983
same,normalized growth,"S. cerevisiae deletion strains, locus YOR070C, strain gyp1, active compounds read low",0.966
same,normalized growth,"S. cerevisiae deletion strains, locus YOR080W, strain dia2, active compounds read low",0.98
same,normalized growth,"S. cerevisiae deletion strains, locus YOR083W, strain WHI5 (second series), active compounds read low",1.08
same,normalized growth,"S. cerevisiae deletion strains, locus YOR083W, strain WHI5, active compounds read low",0.945
same,normalized growth,"S. cerevisiae deletion strains, locus YOR106W, strain vam3, active compounds read low",0.89
same,normalized growth,"S. cerevisiae deletion strains, locus YOR136W, strain idh2, active compounds read low",1.03
same,normalized growth,"S. cerevisiae deletion strains, locus YOR144C, strain elg1, active compounds read low",1
same,normalized growth,"S. cerevisiae deletion strains, locus YOR184W, strain ser1, active compounds read low",1.04
same,normalized growth,"S. cerevisiae deletion strains, locus YOR231W, strain MKK1, active compounds read low",1.02
same,normalized growth,"S. cerevisiae deletion strains, locus YOR265W, strain rbl2, active compounds read low",0.983
same,normalized growth,"S. cerevisiae deletion strains, locus YOR270C, strain vph1, active compounds read low",0.809
same,normalized growth,"S. cerevisiae deletion strains, locus YOR290C, strain snf2, active compounds read low",0.958
same,normalized growth,"S. cerevisiae deletion strains, locus YOR316C, strain cot1, active compounds read low",0.988
same,normalized growth,"S. cerevisiae deletion strains, locus YPL051W, strain arl3, active compounds read low",0.964
same,normalized growth,"S. cerevisiae deletion strains, locus YPL078C, strain atp4, active compounds read low",0.989
same,normalized growth,"S. cerevisiae deletion strains, locus YPL106C, strain sse1, active compounds read low",0.927
same,normalized growth,"S. cerevisiae deletion strains, locus YPL240C, strain hsp82, active compounds read low",0.985
same,normalized growth,"S. cerevisiae deletion strains, locus YPL241C, strain CIN2, active compounds read low",0.978 and 1
same,normalized growth,"S. cerevisiae deletion strains, locus YPL256C, strain CLN2, active compounds read low",1.01
same,normalized growth,"S. cerevisiae deletion strains, locus YPR119W, strain clb2, active compounds read low",0.998
same,normalized growth,"S. cerevisiae deletion strains, locus YPR141C, strain kar3, active compounds read low",0.987
same,normalized growth,"S. cerevisiae deletion strains, locus YPR163C, strain tif3, active compounds read low",0.988
same,normalized growth,"S. cerevisiae deletion strains, locus YPR167C, strain met16, active compounds read low",0.992
same,normalized growth,"S. cerevisiae deletion strains, strain wtn01, active compounds read low",0.981
same,normalized growth,"S. cerevisiae strains, strain wild type, active compounds read low",0.99
